PubChem BioAssay AID504766 (The Scripps Research Institute Molecular Screening Center, 2011)
“And” between values parts separate entries of the source, which are not always exact repeats. Equal values may be shown once. About 3,400 (1%) of roughly 340,000 compounds were called active. What follows is part of a selection rich in actives, with near analogues and random picks from the rest. Unmarked numbers belong to inactive results.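 The calls were made as follows: active = inhibition above the mean over all tested compounds plus 3 SD (cut at about 4.2% in these data); inactive = the rest.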

target: Nuclear receptor subfamily 0 group B member 1 (Homo sapiens) (UniProt P51843); assay: relief of DAX1 transcriptional repression – cell-based, HEK293, Gal4-DAX1, luciferase luminescence, primary screen (AID 504766); conditions: HEK293 Gal4-DAX1 luciferase reporter, at 6.75 µM, hits give high values;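 also: 0% = DAX1-transfected cells with DMSO and 100% = empty-vector control cells with DMSO; inhibition shows as a rise in luminescence from relieved DAX1 repression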
Sequence (P51843 207-470 limits assumed): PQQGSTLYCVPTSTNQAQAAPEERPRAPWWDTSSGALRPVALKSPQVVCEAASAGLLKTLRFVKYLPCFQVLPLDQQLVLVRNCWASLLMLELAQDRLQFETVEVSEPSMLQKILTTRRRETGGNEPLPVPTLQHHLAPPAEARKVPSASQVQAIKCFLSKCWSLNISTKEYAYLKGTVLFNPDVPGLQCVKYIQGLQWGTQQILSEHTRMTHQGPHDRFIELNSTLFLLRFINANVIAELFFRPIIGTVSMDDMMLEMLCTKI

Row | SMILES | inhibition
1 | FC(F)(F)c1ccnc(Oc2ccc(C3=NCCS3)cc2)c1 | 6.14% (active)
2 | CCCOC(=O)c1ccc(N2C(=O)c3ccccc3C2=O)cc1 | -0.27%
3 | O=C1CCC(C(=O)OCC(=O)Nc2ccc(OC(F)F)cc2)=NN1 | 0.5%
4 | Cc1cc(C)cc(C(=O)NC(=S)Nc2ccc3[nH]c(=O)[nH]c3c2)c1 | -1.15%
5 | COC(=O)C(C)NC(=O)COc1ccc2ccccc2c1 (stereo not given) | 4.35% (active)
6 | Cc1noc(C)c1S(=O)(=O)N(C)C[C@H]1OCCCC[C@@H](C)Oc2ccc(NC(=O)CCCN(C)C)cc2C(=O)N([C@H](C)CO)C[C@@H]1C | 0.48%
7 | CC(=O)Nc1ccccc1NC(=O)c1cc(C)cc(C)c1 | 0.39%
8 | COc1ccc(N2CCN(C(=O)C3CCN(S(=O)(=O)c4ccc(C)cc4)CC3)CC2)cc1 | 7.45% (active)
9 | O=S(=O)(c1ccccc1)N1CCc2ccccc21 | 5.18% (active)
10 | O=S(=O)(Nc1ccc(-n2cnnn2)cc1)c1ccc(Cl)cc1 | 0.55%
11 | CC1CC(NC(=S)N(C)C)CC(C)(C)C1 (stereo not given) | 1.5%
12 | CCn1nnnc1SCC(=O)c1ccc(C)cc1C | -0.2%
13 | C[C@H]1CN(c2ccc(Br)cc2)C(=O)[C@@H]1CC(=O)Nc1ccc(Br)cc1 | 0.61%
14 | CCOC(=O)c1c(NC(=S)SC)sc(C(=O)N2CCc3ccccc3C2)c1C | 0.87%
15 | C=CCn1nc(C(=O)OCC)cc1-c1sc(NC(=O)c2ccccc2)nc1C | -1.54%
16 | Cc1cc(C)nc(NC(=O)c2cccc([N+](=O)[O-])c2)c1 | 0.73%
17 | O=C(NC1CCCCC1)c1cc(C2CC2)on1 | 1.17%
18 | O=C(Nc1cccc([N+](=O)[O-])c1)c1ccc2c(c1)OCO2 | 0.29%
19 | Cc1onc(-c2ccccc2)c1-c1nnc(COC(=O)c2ccc(N(C)C)cc2)o1 | -0.6%
20 | C[C@@H]1CN([C@H](C)CO)C(=O)CCCn2cc(nn2)CO[C@H]1CN(C)S(=O)(=O)c1ccc(Oc2ccccc2)nc1 | 0.73%
21 | CCCCN(C(C)=O)c1ccc2c(c1)C1CC2CCN1Cc1ccccc1 (stereo not given) | 1.48%
22 | c1cc(-n2cnnn2)ccc1NC1=NCCC1 | 5.97% (active)
23 | CCOC(=O)C1=C(C)c2ccccc2OC1(C)C(=O)OCC (stereo not given) | 0.33%
24 | Clc1ccc(Nc2ccc3ccccc3n2)cc1 | 5.5% (active)

Row | SMILES | inhibition
25 | Fc1ccccc1/C=N/Nc1cc(N2CCCCC2)ncn1 | 9.97% (active)
26 | COc1cc(/C=N/N2CCN(c3ccccc3)CC2)ccc1OC(C)=O | -0.26%
27 | CC(C)n1ncc2c(C(=O)N3CCN(Cc4cccs4)CC3)cc(C3CC3)nc21 | -1.38%
28 | CC(C)C1CCN(C(=O)C2CCC(=O)N(C3CCCCCC3)C2)CC1 (stereo not given) | 1.56%
29 | CCOC(=O)/C(C#N)=C\c1c(C)cc(C)c(COC(C)=O)c1C | 5.6% (active)
30 | COc1ccc(N(CC(=O)Nc2cccc3ccccc23)S(C)(=O)=O)c(OC)c1 | -0.73%
31 | COC(=O)/C(C#N)=C/c1occc1C | -0.79%
32 | CCc1ccc(N(CC(=O)Nc2sc3c(c2C(=O)OC)CCCC3)S(C)(=O)=O)cc1 | 5.84% (active)
33 | CCOC(=O)N1CCN(C(=O)c2cc3c(-c4ccc(Cl)cc4)nn(C)c3s2)CC1 | 4.96% (active)
34 | COc1cccc(OCC(=O)NNC(=O)c2cnccn2)c1 | 5.68% (active)
35 | CCCOC(=O)Cc1c(O)c2ccccc2[nH]c1=O | -0.26%
36 | O=C(COC(=O)c1ccc(S(=O)(=O)Nc2ccccc2)cc1)NCC1CCCO1 (stereo not given) | -0.38%
37 | Cc1cc(C(F)(F)F)c(C#N)c(SCC(=O)NC2CC2)n1 | -0.39%
38 | COc1cc(SC)ccc1C(=O)NCCOc1ccccc1Cl | 4.52% (active)
39 | COc1ccc(/C=C(/NC(=O)c2ccco2)C(=O)Nc2ccc(C(C)=O)cc2)cc1 | 4.81% (active)
40 | COc1ccc(-c2nnc(-c3ccc4ccccc4c3)o2)cc1 | 0.71%
41 | O=NN(CCCl)C(=O)NCCc1cccc[n+]1[O-] | 0.77%
42 | O=C(CCC(=O)N1CCN(S(=O)(=O)c2ccccc2)CC1)NC1CCCc2ccccc21 (stereo not given) | 0.76%
43 | O=C(NCC(F)(F)F)c1ccc(S(=O)(=O)NCCc2ccc3c(c2)OCCO3)cc1 | 1.37%
44 | COCCNC(=O)COc1ccc(N(C)S(=O)(=O)c2ccc3ccccc3c2)cc1 | -1.92%
45 | CC1(C2CC2)NC(=O)N(CC(=O)N2CCN(c3ccccc3F)CC2)C1=O (stereo not given) | -0.4%
46 | O=C(Cn1c(=S)nc2ccccn21)N1CCc2ccccc2C1 | 1.21%
47 | CCCN(C(=O)CSc1nnc(N)s1)c1c(N)n(Cc2ccccc2)c(=O)[nH]c1=O | -2.02%
48 | CN(C)/C=C(/C(=O)c1ccc(Cl)cc1)S(=O)(=O)c1ccccc1 | -0.69%

Row | SMILES | inhibition
49 | CC1(C)CC(=O)C=C(c2ccccc2CO)C1=O | 0.81%
50 | CC(Sc1ccc(S(=O)(=O)N2CCN(C)CC2)cn1)C(=O)NC1CCCC(C)C1C (stereo not given) | 0.86%
51 | CC(NC(=O)C1CCC(CNc2c(N3CCOCC3)c(=O)c2=O)CC1)c1ccccc1 (stereo not given) | 0.2%
52 | COc1ccc2c(c1OC)C(=O)OC2Nc1nc(-c2ccccc2)cs1 (stereo not given) | 0.66%
53 | C[C@@H]1CN([C@H](C)CO)C(=O)CCCn2cc(nn2)CO[C@H]1CN(C)S(C)(=O)=O | 0.1%
54 | COc1cc2[nH]c(=S)n(Cc3ccc(F)cc3)c(=O)c2cc1OC | -0.72%
55 | COc1ccc(C(C(=O)NC(C)(C)C)N(C(=O)Cn2nnc3ccccc32)c2ccc(C(C)=O)cc2)cc1O (stereo not given) | 5.46% (active)
56 | COc1ccc(-n2c(-c3ccc(Cl)cc3)n[nH]c2=S)c(OC)c1 | 0.25%
57 | COC(=O)[C@H]1C[C@H](OC(=O)NCc2ccccc2)[C@@]2(O)CN(S(=O)(=O)c3ccc(C)cc3)CC2[C@H]1C(=O)OC (stereo not given in full) | 0.61%
58 | O=C(CC(c1ccccc1)c1ccccc1)NCC(O)c1ccc([N+](=O)[O-])cc1 (stereo not given) | 0.2%
59 | CCCCCCC(=O)Nc1nc(C)c(-c2csc(Nc3cccc(OC)c3)n2)s1 | 1.39%
60 | O=C(CSCc1ccccc1)Nc1ccccc1 | 7.09% (active)
61 | c1ccc2cc(OCCN3CCCC3)ccc2c1 | 0.12%
62 | COc1ccc(CNC(=O)C2CCC(CNc3c(N4CCOCC4)c(=O)c3=O)CC2)cc1 (stereo not given) | -0.15% and -0.24%
63 | Cc1cccc(S(=O)(=O)N(C)C[C@@H]2OCc3cnnn3CCCC(=O)N([C@H](C)CO)C[C@@H]2C)c1 | -0.51%
64 | Cc1cc(Nc2ccc(Br)cc2)nc2ccccc12 | 5.55% (active)
65 | CN(C)/C=C(/C(=O)c1ccccc1Cl)S(C)(=O)=O | -0.35%
66 | COc1ccc(CN2C(=O)C(CC(=O)NCCCCc3ccccc3)CC(C(=O)N3CCOCC3)=C2C)cc1 (stereo not given) | -0.84%
67 | COc1ccc(CCNC(=O)CN(c2ccccc2)S(=O)(=O)c2ccccc2)cc1 | -1.2%
68 | COc1ccc(NC(=O)c2cc(=O)[nH]c3ccccc23)cc1S(=O)(=O)N1CCOCC1 | 1.51%
69 | Cc1ccc(NC(=O)CN2CCC(C(N)=O)CC2)cc1[N+](=O)[O-] | 0.4%
70 | O=C(CNC(=O)c1cc(=O)[nH]c2ccccc12)Nc1ccc(F)c(F)c1 | 7.53% (active)
71 | O=C(NCC(=O)N(c1ccccc1)C(C(=O)NCC1CCCO1)c1ccccc1)c1cccs1 (stereo not given) | -0.74%
72 | CC(=O)Nc1ccc(SCC(=O)NC(=O)c2ccc(Cl)cc2)cc1 | 0.53%

Row | SMILES | inhibition
73 | CC1(c2cccc(N)c2)OCCO1 | 0.74%
74 | COc1ccc(NC(=O)CSc2nnnn2-c2cccc(OC)c2)cc1 | 0.03%
75 | O[C@H]1CN(Cc2cccs2)[C@@H](c2ccc(Cl)cc2)C[C@@H]1n1cc(C2CC2)nn1 | 0.8%
76 | O=S(=O)(c1ccc(NC(=S)NN=C(C2CC2)C2CC2)cc1)N1CCOCC1 | -0.03%
77 | NC(=O)C1(Nc2ccc(-c3ccccc3)cc2)CCCC1 | 0.6%
78 | COc1cc2nnn(-c3ccncc3)c2cc1OC | 1.02%
79 | Cc1ccc(S(=O)(=O)/N=C2\C=C(NS(=O)(=O)c3ccc(C)cc3)C(=O)c3ccccc32)cc1 | -1.06%
80 | CNS(=O)(=O)c1ccc(NC(=O)Nc2ccc3c(c2)OCO3)cc1 | 4.23% (active)
81 | CCn1c(COc2ccccc2)nnc1SCC(=O)Nc1ccc2c(c1)OCCO2 | -0.24%
82 | COc1cc(SC)ccc1C(=O)N(Cc1ccccc1)c1ccccc1 | -0.88%
83 | CN1CCN(c2nc(Nc3ccc(O)cc3)nc3ccccc23)CC1 | 0.71%
84 | Cc1ccc(C(=O)OC2CCCN(C)C2)cc1 (stereo not given) | 1.89%
85 | Cn1c(SCC(=O)Nc2cccc(NC(=O)c3cccs3)c2)nnc1-c1ccncc1 | -0.64%
86 | C#Cc1cc(N2CCN(C(=O)c3ccoc3)CC2)n2nc(-c3cccc(Cl)c3)cc2n1 | -0.19%
87 | Cc1cccnc1CC(C)NC(=O)c1cc(COc2cncc(Cl)c2)on1 (stereo not given) | 0.03%
88 | CCOC(=O)C1(C(F)(F)F)N=C(N(C)C)OC(N(C)C)=N1 | 5.05% (active)
89 | CCC(=O)NC(=Nc1nc2ccccc2s1)NC(=O)CC | 6.2% (active)
90 | Cc1ccccc1C#CC1=CC(=O)CC(C)(C)C1 | -0.14%
91 | Cc1ccc(C(=O)NC(C)C(c2cccs2)N2CCOCC2)cc1C (stereo not given) | 0.43%
92 | Cc1ccc(Oc2nc3ccccc3n3c(C)nnc23)cc1 | -0.82%
93 | S=C1NC(c2ccccc2)=NCN1c1ccc(Br)cc1 | -1.46%
94 | CC(Sc1nnnn1C1CCCCC1)C(=O)O (stereo not given) | -0.46%
95 | COc1ccccc1OCCNC(=O)CCNC(=O)c1ccccc1Cl | 0.98%
